Test results reported in PubChem BioAssay (NCI).
Where “and” joins values, the source holds several entries; their conditions need not be identical. Identical values can stand only once. The panel holds about 83,000 compounds, 20% with a hit somewhere; the sample as a whole holds those more often.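 For each line, cells grew in 96-well plates with the test compound present at a single concentration for 48 hours.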 Calls of active or inactive are those of the source. The calls were made as follows: active = growth percent below 10; inactive = the rest.

What was measured:
Assay in all cases: NCI-60 one-dose screen, 48 h (100 = growth as untreated, 0 = no growth, -100 = all killed)
HCT-15 colon = details: 10 µM
HT29 colon = details: 10 µM
SNB-75 CNS = details: 10 µM
SNB-19 CNS = details: 10 µM
U251 CNS = details: 10 µM
SK-MEL-5 melanoma = details: 10 µM
UACC-62 melanoma = details: 10 µM unless noted
LOX IMVI melanoma = details: 10 µM
SK-MEL-28 melanoma = details: 10 µM
SK-MEL-2 melanoma = details: 10 µM
EKVX NSCLC = details: 10 µM
SN12C renal = details: 10 µM
UO-31 renal = details: 10 µM
TK-10 renal = details: 10 µM unless noted
ACHN renal = details: 10 µM
CAKI-1 renal = details: 10 µM
A498 renal = details: 10 µM
CCRF-CEM leukemia = details: 10 µM
HL-60(TB) leukemia = details: 10 µM
PC-3 prostate = details: 10 µM

CC(C)(C)OOC(=O)/C=C\C(=O)OOC(C)(C)C
growth (HCT-15 colon): 106% (inactive) | growth (HT29 colon): 105% (inactive) | growth (SNB-75 CNS): 98.5% (inactive) | growth (SNB-19 CNS): 91.9% (inactive) | growth (U251 CNS): 99.2% (inactive) | growth (SK-MEL-5 melanoma): 106% (inactive) | growth (UACC-62 melanoma): 94.7% (inactive) | growth (LOX IMVI melanoma): 107% (inactive) | growth (SK-MEL-28 melanoma): 109% (inactive) | growth (SK-MEL-2 melanoma): 103% (inactive) | growth (EKVX NSCLC): 123% (inactive) | growth (SN12C renal): 97.3% (inactive) | growth (UO-31 renal): 103% (inactive) | growth (TK-10 renal): 101% (inactive) | growth (ACHN renal): 108% (inactive) | growth (CAKI-1 renal): 127% (inactive) | growth (A498 renal): 109% (inactive) | growth (CCRF-CEM leukemia): 96.4% (inactive)

Oc1ccccc1-c1ccccc1
growth (HCT-15 colon): 104% (inactive) and 94.6% (inactive) | growth (HT29 colon): 97% (inactive) and 98.8% (inactive) | growth (SNB-75 CNS): 97.4% (inactive) and 79.2% (inactive) | growth (SNB-19 CNS): 101% (inactive) and 93.4% (inactive) | growth (U251 CNS): 99% (inactive) and 98.1% (inactive) | growth (SK-MEL-5 melanoma): 102% (inactive) and 97.7% (inactive) | growth (UACC-62 melanoma): 98.5% (inactive) and 96% (inactive) | growth (LOX IMVI melanoma): 92.3% (inactive) and 108% (inactive) | growth (SK-MEL-28 melanoma): 112% (inactive) and 102% (inactive) | growth (SK-MEL-2 melanoma): 98.1% (inactive) and 98.2% (inactive) | growth (EKVX NSCLC): 116% (inactive) | growth (SN12C renal): 104% (inactive) and 92.6% (inactive) | growth (UO-31 renal): 91.1% (inactive) | growth (TK-10 renal): 97.4% (inactive) and 105% (inactive) | growth (ACHN renal): 95.2% (inactive) and 104% (inactive) | growth (CAKI-1 renal): 97.4% (inactive) and 121% (inactive) | growth (A498 renal): 85.5% (inactive) and 108% (inactive) | growth (HL-60(TB) leukemia): 96.2% (inactive) and 103% (inactive) | growth (CCRF-CEM leukemia): 103% (inactive) and 94.8% (inactive)

COc1cc(/C=C/[N+](=O)[O-])cc(OC)c1OC
growth (HCT-15 colon): -9.12% (active) | growth (HT29 colon): -27.1% (active) | growth (SNB-75 CNS): 18.9% (inactive) | growth (SNB-19 CNS): 56.5% (inactive) | growth (U251 CNS): 18.4% (inactive) | growth (PC-3 prostate): 6.51% (active) | growth (UACC-62 melanoma): -26.9% (active) | growth (LOX IMVI melanoma): -71.7% (active) | growth (SK-MEL-28 melanoma): -7.3% (active) | growth (SK-MEL-2 melanoma): 63.6% (inactive) | growth (EKVX NSCLC): 73.6% (inactive) | growth (SN12C renal): 30.7% (inactive) | growth (UO-31 renal): -85.3% (active) | growth (TK-10 renal): -11% (active) | growth (ACHN renal): -42.2% (active) | growth (CAKI-1 renal): -78.2% (active) | growth (HL-60(TB) leukemia): -16.6% (active)

COC(C(=O)C(O)C(C)O)C1Cc2cc3cc(OC4CC(OC(C)=O)C(OC5CC(O)C(OC)C(C)O5)C(C)O4)cc(O)c3c(O)c2C(=O)C1OC1CC(OC2CC(OC3CC(C)(O)C(OC(=O)C(C)C)C(C)O3)C(O)C(C)O2)C(O)C(C)O1 (centres undefined)
growth (HCT-15 colon): 25.1% (inactive) | growth (HT29 colon): -2.06% (active) | growth (SNB-75 CNS): -74% (active) | growth (SNB-19 CNS): -4.78% (active) | growth (U251 CNS): 8.24% (active) | growth (PC-3 prostate): 1.13% (active) | growth (SK-MEL-5 melanoma): -97.3% (active) | growth (UACC-62 melanoma): -97% (active) | growth (LOX IMVI melanoma): 1.99% (active) | growth (SK-MEL-2 melanoma): -60.7% (active) | growth (EKVX NSCLC): -16% (active) | growth (SN12C renal): 5.41% (active) | growth (UO-31 renal): -35.2% (active) | growth (TK-10 renal): 20.2% (inactive) | growth (ACHN renal): 3.27% (active) | growth (CAKI-1 renal): 17.1% (inactive) | growth (HL-60(TB) leukemia): -46.3% (active) | growth (CCRF-CEM leukemia): -13.4% (active)

O=[N+]([O-])/C=C/c1ccc([N+](=O)[O-])cc1
growth (HCT-15 colon): -30.1% (active) and 12.6% (inactive) | growth (HT29 colon): -46.8% (active) and 72.9% (inactive) | growth (SNB-75 CNS): 48.7% (inactive) and 90.1% (inactive) | growth (SNB-19 CNS): 72.6% (inactive) and 96.2% (inactive) | growth (U251 CNS): -16.5% (active) and 87.8% (inactive) | growth (SK-MEL-5 melanoma): 97.9% (inactive) | growth (UACC-62 melanoma): 71.5% (inactive) and 81.1% (inactive) | growth (LOX IMVI melanoma): -90.1% (active) and 70% (inactive) | growth (SK-MEL-28 melanoma): 82.2% (inactive) and 103% (inactive) | growth (SK-MEL-2 melanoma): -43.8% (active) and 79.7% (inactive) | growth (EKVX NSCLC): 78.2% (inactive) and 84.1% (inactive) | growth (SN12C renal): 64.4% (inactive) and 62% (inactive) | growth (UO-31 renal): -82.9% (active) and 62.7% (inactive) | growth (TK-10 renal): 18.8% (inactive) and 88.6% (inactive) | growth (ACHN renal): 21.5% (inactive) and 76.4% (inactive) | growth (CAKI-1 renal): 38.8% (inactive) | growth (HL-60(TB) leukemia): 17.1% (inactive) and 55.2% (inactive) | growth (CCRF-CEM leukemia): 34.8% (inactive)

COc1cc(/C=C(/C)[N+](=O)[O-])ccc1O
growth (HCT-15 colon): -48.3% (active) and 1.2% (active) | growth (HT29 colon): 3.02% (active) and -26.9% (active) | growth (SNB-75 CNS): 74.3% (inactive) and 1.18% (active) | growth (SNB-19 CNS): 81.5% (inactive) and 75.1% (inactive) | growth (U251 CNS): 25.4% (inactive) and 28% (inactive) | growth (SK-MEL-5 melanoma): 82.3% (inactive) and 64.6% (inactive) | growth (UACC-62 melanoma): 55.4% (inactive) and -53.8% (active) | growth (LOX IMVI melanoma): -25.7% (active) and -73.2% (active) | growth (SK-MEL-28 melanoma): 33.1% (inactive) and -9.24% (active) | growth (SK-MEL-2 melanoma): 19.6% (inactive) and 72.1% (inactive) | growth (EKVX NSCLC): 84.6% (inactive) | growth (SN12C renal): 27.5% (inactive) and 23.2% (inactive) | growth (UO-31 renal): -10.8% (active) and -16.8% (active) | growth (TK-10 renal): -21.2% (active) and 61.7% (inactive) | growth (ACHN renal): -39.8% (active) and 16.4% (inactive) | growth (CAKI-1 renal): -0.672% (active) | growth (CCRF-CEM leukemia): -35% (active)

S=C=NCCc1ccccc1
growth (HCT-15 colon): 51.7% (inactive) | growth (HT29 colon): 31.9% (inactive) | growth (SNB-75 CNS): 54.2% (inactive) | growth (SNB-19 CNS): 54.3% (inactive) | growth (U251 CNS): 46.5% (inactive) | growth (PC-3 prostate): 64.2% (inactive) | growth (SK-MEL-5 melanoma): -28.2% (active) | growth (UACC-62 melanoma): 55% (inactive) | growth (LOX IMVI melanoma): 32.2% (inactive) | growth (SK-MEL-2 melanoma): 104% (inactive) | growth (EKVX NSCLC): 127% (inactive) | growth (SN12C renal): 68.4% (inactive) | growth (UO-31 renal): 51.3% (inactive) | growth (TK-10 renal): 78.9% (inactive) | growth (ACHN renal): 72% (inactive) | growth (CAKI-1 renal): 69.4% (inactive) | growth (CCRF-CEM leukemia): 16.7% (inactive)
